Screening results from PubChem BioAssay.
SIRT5 inh: inhibitors of human sirtuin-5 desuccinylase; inhibition, % at 15 µM; Q9NXA8; 330,000 tested, 1.1% active; AID 652115; Purified SirT5, succinyl-peptide AMC, trypsin-coupled fluorescence; in the data active means inhibition above about 15%
HDAC3 inh: inhibitors of human histone deacetylase 3; O15379; recombinant HDAC3, fluorogenic peptide/trypsin coupled, fluorescence; inhibition, % at 8.3 µM; 320,000 tested, 0.15% active; AID 2718; in the data active means inhibition above about 26%, passing the limit was not always enough
ERp5 inh: inhibitors of human ERp5; Q15084; ERp5 insulin aggregation, absorbance 650 nm, 90 min; inhibition, % at 9.99 µM; 350,000 tested, 0.05% active;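 active means mean replicate inhibition above about 25%, with every replicate also reaching it, limit read from the data, passing the limit was not always enough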
ERAP1 HTS inh: inhibitors of human ERAP1 aminopeptidase; Q9NZ08; recombinant ERAP1, Leu-AMC fluorescence, 60 min; inhibition, % at 10.7 µM; 340,000 tested, 0.15% active; AID 652197;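 active means mean replicate inhibition of at least 30%, or all replicates individually reaching that 30% level; inactive means mean below 30% and not every replicate reaching it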;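 further: 0% = neutral control wells and 100% = L-leucinethiol positive control wells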
PDI turbidity: inhibitors of human protein disulfide isomerase | inhibition, % at 10 µM | P07237 | 350,000 tested, 0.052% active | PDI insulin aggregation turbidity, A650, 90 min;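 active means mean inhibition across replicates of 30% or more, whatever share of single replicates reach that level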
* marks the source's active call; other numbers are inactive results; nt = no result shown. The full list was thinned out, with hits kept by preference.

SMILES	SIRT5 inh	HDAC3 inh	ERp5 inh	ERAP1 HTS inh	PDI turbidity
C[C@@H]1CCCCO[C@H](CN(C)C(=O)Nc2ccccc2)[C@@H](C)CN([C@@H](C)CO)C(=O)c2cc(NC(=O)c3ccccc3)ccc2O1	-4	nt	2	1	nt
CCOC(=O)N1CCN(CCC(=O)Nc2ccc(OC)cc2OC)CC1	-2	-2	-2	-1	8
CC(C)NC(=O)Nc1ccc2c(c1)C(=O)N([C@@H](C)CO)C[C@@H](C)[C@@H](CN(C)S(C)(=O)=O)OCCCC[C@@H](C)O2	1	nt	-2	-4	nt
COc1cccc(-c2ccc(CC[C@H]3O[C@H]4CC[C@H](CO)O[C@H]4C[C@@H]3NC(=O)c3cnccn3)cc2)c1	-1	nt	-3	2	nt
CC(=O)N1[C@H](CO)[C@H](c2ccccc2)[C@@H]1CNC(=O)CN1CCOCC1	-6	nt	-2	0	nt
Cc1cc(CNC(=O)CC2C(=O)NCCN2Cc2ccccc2C(F)(F)F)on1 (stereo not drawn)	29*	1	8	0	-3
O=C(C[C@H]1CC[C@H]2[C@@H](COC[C@H](O)CN2C(=O)c2ccccc2F)O1)NCc1ccc(F)cc1	-2	nt	6	-3	nt
OC(CNCc1ccccc1)COc1ccccc1 (stereo not drawn)	24*	-5	0	1	-1
C[C@@H]1CN([C@@H](C)CO)C(=O)c2cc(NS(=O)(=O)c3ccccc3)ccc2O[C@@H](C)CCCCO[C@@H]1CN(C)S(=O)(=O)c1ccccc1	17*	nt	-7	-2	nt
CCNC(=O)[C@@H]1[C@@H](CO)[C@@H]2Cn3c(ccc(-c4ccccc4)c3=O)[C@H]1N2Cc1ccccc1	-9	nt	-1	-1	nt
O=C(Nc1ccccc1O)c1ccc2c(c1)C(=O)N(Cc1ccco1)C2=O	1	41*	8	-1	13
Cc1ccccc1S(=O)(=O)N1C[C@@H](O)COC[C@H]2O[C@@H](CC(=O)NCc3ccccc3Cl)CC[C@@H]21	3	nt	2	-1	nt
COc1ccc(S(=O)(=O)Nc2ccc3c(c2)CC(=O)N([C@@H](C)CO)C[C@H](C)[C@H](CN(C)Cc2ccc(C(F)(F)F)cc2)O3)cc1	22*	nt	-8	-1	nt
Cc1ccc(S(=O)(=O)NCC[C@@H]2CC[C@H](NC(=O)CCN3CCCCC3)[C@@H](CO)O2)cc1	17*	nt	2	-3	nt
Cc1c(CC(=O)NCCCC(=O)O)c(=O)oc2cc3occ(-c4ccccc4)c3cc12	1	-3	4	-1	-2
NC(=S)N=Nc1c(O)cc(O)c2[nH]c(=O)ccc12	10	nt	-10	52*	4
O=C(Oc1csc(=S)n1C(=O)c1ccccc1)c1ccccc1	nt	37*	nt	nt	-1
C[C@@H]1CN([C@@H](C)CO)C(=O)c2cc(NC(=O)Nc3ccc(F)cc3)ccc2O[C@@H]1CN(C)S(=O)(=O)c1ccc(Cl)cc1	19*	nt	-1	-1	nt
C[C@H]1CN([C@@H](C)CO)C(=O)c2cccc(NC(=O)Nc3ccc(C(F)(F)F)cc3)c2O[C@@H]1CN(C)S(=O)(=O)c1ccc(Cl)cc1	6	34*	5	-1	-2
COCc1cn(CC[C@H]2CC[C@@H](NC(=O)Nc3ccc4c(c3)OCO4)[C@@H](CO)O2)nn1	3	nt	2	-3	nt
CCN(CC)S(=O)(=O)c1ccc(C(=O)Nc2nnc(-c3ccco3)o2)cc1	nt	12	nt	nt	2
COc1ccc(NC(=O)N(C)C[C@@H]2OCCCC[C@H](C)Oc3ccc(NC(=O)Cc4ccccc4)cc3C(=O)N([C@@H](C)CO)C[C@@H]2C)cc1	1	nt	5	4	nt
CCOc1ccc(Oc2c(/C=N/NC(=O)COc3ccccc3OC)c(C)nn2-c2ccccc2)cc1	nt	27*	nt	nt	4
CCOC(=O)CC1(C)OCC(C[N+]2(C)CCCCC2)O1 (stereo not drawn)	-1	-4	4	96*	4
CCn1c(-c2nn(-c3ccccc3)ccc2=O)n[nH]c1=S	-1	4	0	7	-1
SMILES	SIRT5 inh	HDAC3 inh	ERp5 inh	ERAP1 HTS inh	PDI turbidity
C[C@@H]1CN([C@@H](C)CO)C(=O)c2ccccc2-c2ccccc2CO[C@H]1CN(C)S(=O)(=O)c1ccc(Cl)cc1	15*	nt	3	-2	nt
CC=Cc1ccc2n(c1=O)C[C@H]1[C@H](CO)[C@@H](C(=O)NC3CCCC3)N(C(=O)C3CC3)[C@@H]21 (mixture of isomers)	-4	nt	nt	nt	nt
Cc1cc(C)cc(NC(=O)C2CCCN2C(=O)Oc2ccccc2)c1 (stereo not drawn)	nt	-2	nt	nt	0
Cc1nn(-c2nc3ccccc3n2Cc2ccccc2)c2c1C(=O)CC(C)(C)C2	nt	5	nt	nt	6
CCCc1nc(SCC(=O)Nc2nc3c(s2)CCCC3)c2ccccc2n1	16*	9	-2	-2	-1
COC(=O)c1ccc(N2NC(=O)/C(=C/c3ccc(-c4ccc(Cl)c(C(=O)O)c4)o3)C2=O)cc1	23*	nt	13	-2	4
N#CCc1c(C#N)c(N)nc(Nc2ccccc2)c1C#N	17*	4	-6	nt	-1
